Data published in PubChem BioAssay AID1159580 (chemical genetic matrix, 2015).
Values joined by “and” are separate entries in the source; they are usually repeats but may differ in a detail not shown here. Equal values may be shown once. Screen size: about 5,500 compounds; about 2,000 (36%) were called active. Roughly 18% stayed inconclusive and do not appear here. No stated cut-off is given here; in the data, active means normalized growth mostly below about 0.91 (no sharp cut-off); inconclusive means no clear call, values can overlap the other calls; inactive means mostly above about 0.92. The list shows a part of the results.

Assay: chemical genetic growth profiling, strain panel (AID 1159580);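 further: tested at 20 µM; growth read once vehicle control cultures reached saturation at 30 °C; 1 = growth at the plate median or of vehicle wells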
Details: S. cerevisiae deletion strains, growth OD

Measured: normalized growth

CCOc1cccc(C(=O)c2ccc(O)c(O)c2O)c1
0.603 (active) and 0.961 (inactive): locus YJL095W, strain BCK1, stronger effect = lower value
active: locus YAL021C, strain ccr4, stronger effect = lower value 0.601 | locus YAL026C, strain drs2, stronger effect = lower value 0.813 | locus YAL030W, strain snc1, stronger effect = lower value 0.928 | locus YBL061C, strain skt5, stronger effect = lower value 0.888 | locus YBR009C, strain hhf1, stronger effect = lower value 0.879 | locus YBR023C, strain chs3, stronger effect = lower value 0.806 | locus YBR231C, strain swc5, stronger effect = lower value 0.783 | locus YCL029C, strain bik1, stronger effect = lower value 0.776 | locus YDL035C, strain GPR1, stronger effect = lower value 0.804 | locus YDL074C, strain BRE1, stronger effect = lower value 0.67 | locus YDL101C, strain DUN1, stronger effect = lower value 0.752 | locus YDL185W, strain tfp1, stronger effect = lower value 0.586 | locus YDL192W, strain arf1, stronger effect = lower value 0.815 | locus YDR069C, strain doa4, stronger effect = lower value 0.566 | locus YDR101C, strain arx1, stronger effect = lower value 0.889 | locus YDR137W, strain rgp1, stronger effect = lower value 0.643 | locus YDR159W, strain sac3, stronger effect = lower value 0.84 | locus YDR162C, strain NBP2, stronger effect = lower value 0.672 | locus YDR297W, strain sur2, stronger effect = lower value 0.916 | locus YDR318W, strain mcm21, stronger effect = lower value 0.877 | locus YDR334W, strain swr1, stronger effect = lower value 0.886 | locus YDR335W, strain msn5, stronger effect = lower value 0.84 | locus YDR388W, stronger effect = lower value 0.923 | locus YDR502C, strain sam2, stronger effect = lower value 0.791 | locus YEL003W, strain gim4, stronger effect = lower value 0.839 | locus YER015W, strain faa2, stronger effect = lower value 0.89 | locus YER111C, strain swi4, stronger effect = lower value 0.815 | locus YER155C, strain BEM2 (second series), stronger effect = lower value 0.847 | locus YER155C, strain BEM2, stronger effect = lower value 0.858 | locus YFR010W, strain ubp6, stronger effect = lower value 0.84 | locus YGL086W, strain mad1, stronger effect = lower value 0.782 | locus YGL173C, strain kem1, stronger effect = lower value 0.766 | locus YGL248W, strain PDE1, stronger effect = lower value 0.792 | locus YGL253W, strain hxk2, stronger effect = lower value 0.901 | locus YGR135W, strain pre9, stronger effect = lower value 0.777 | locus YHR013C, strain ard1, stronger effect = lower value 0.81 | locus YHR027C, strain rpn1, stronger effect = lower value 0.83 | locus YHR079C, strain IRE1 (second series), stronger effect = lower value 0.859 | locus YHR129C, strain ARP1, stronger effect = lower value 0.761 | locus YHR142W, strain chs7, stronger effect = lower value 0.776 | locus YHR200W, strain rpn10, stronger effect = lower value 0.859 | locus YIL066C, strain RNR3, stronger effect = lower value 0.8 | locus YIL073C, strain SPO22, stronger effect = lower value 0.654 | locus YJL095W, strain BCK1 (second series), stronger effect = lower value 0.867 | locus YJL164C, strain tpk1, stronger effect = lower value 0.811 | locus YJL166W, strain qcr8, stronger effect = lower value 0.872 | locus YJL187C, strain SWE1 (second series), stronger effect = lower value 0.42 | locus YJL187C, strain SWE1, stronger effect = lower value 0.895
inactive: locus YBR021W, strain FUR4, stronger effect = lower value 0.898 | locus YBR171W, strain sec66, stronger effect = lower value 0.918 | locus YBR229C, strain ROT2, stronger effect = lower value 0.938 | locus YBR279W, strain paf1, stronger effect = lower value 0.933 | locus YCL011C, strain gbp2, stronger effect = lower value 0.941 | locus YCL016C, strain dcc1, stronger effect = lower value 0.963 | locus YCL061C, strain MRC1, stronger effect = lower value 0.933 | locus YCL069W, strain vba3, stronger effect = lower value 0.975 | locus YCR088W, strain abp1, stronger effect = lower value 0.969 | locus YDL005C, strain med2, stronger effect = lower value 0.974 | locus YDL040C, strain nat1, stronger effect = lower value 0.963 | locus YDR001C, strain nth1, stronger effect = lower value 0.955 | locus YDR195W, strain ref2 0.99 | locus YDR392W, strain spt3, stronger effect = lower value 0.807 | locus YEL037C, strain rad23, stronger effect = lower value 0.925 | locus YEL061C, strain CIN8 (second series), stronger effect = lower value 0.955 | locus YER016W, strain bim1, stronger effect = lower value 0.953 | locus YER110C, stronger effect = lower value 0.979 | locus YER167W, strain BCK2, stronger effect = lower value 0.909 | locus YGL078C, strain dbp3, stronger effect = lower value 0.956 | locus YGL167C, strain pmr1, stronger effect = lower value 0.935 | locus YGL227W, strain vid30, stronger effect = lower value 0.984 | locus YGL240W, strain doc1, stronger effect = lower value 0.978 | locus YGR252W, strain gcn5, stronger effect = lower value 0.77 | locus YHR030C, strain SLT2, stronger effect = lower value 0.978 | locus YHR079C, strain IRE1, stronger effect = lower value 1.02 | locus YHR094C, strain hxt1, stronger effect = lower value 0.965 | locus YIL125W, strain kgd1, stronger effect = lower value 0.951 | locus YIR030C, strain dcg1, stronger effect = lower value 0.958 | locus YJL092W, strain hpr5, stronger effect = lower value 0.97 | locus YJL115W, strain asf1, stronger effect = lower value 0.971 | locus YJL129C, strain trk1, stronger effect = lower value 0.936 | locus YJL134W, strain LCB3, stronger effect = lower value 0.932 | locus YJL154C, strain vps35, stronger effect = lower value 0.959 | locus YJL168C, strain set2, stronger effect = lower value 0.964 | locus YJR066W, strain TOR1, stronger effect = lower value 0.981
